# Laboratory results reported in PubChem BioAssay (NCI).
# The panel holds about 83,000 compounds, 20% with a hit somewhere; the sample as a whole holds those more often.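 The test compound was applied at a single concentration to cells in 96-well plates for 48 hours, and percent growth was recorded.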 The source made the active and inactive calls. Rule for the calls: active = growth percent below 10; inactive = the rest.
# Tested on: MDA-MB-468 breast
# Experiment: NCI-60 one-dose screen, 48 h (100 = growth as untreated, 0 = no growth, -100 = all killed)
# Conditions: 10 µM unless noted
row,Structure (SMILES),growth
1,Oc1c(N=Nc2nn[nH]n2)ccc2ccccc12,85.3% (inactive)
2,C#CCOc1c(OC)cc(C(=O)/C(C)=C/c2cccc(N=[N+]=[N-])c2)cc1OC,24.2% (inactive)
3,NC(=S)N1N=C(c2ccc(Cl)cc2)CC1c1cc2ccccc2[nH]c1=O (stereo not given),111% (inactive)
4,C#CCNC(=O)[C@H](CC)[C@H]1CC[C@H](C)[C@H]([C@@H](C)[C@H](O)[C@H](C)C(=O)[C@H](CC)C2O[C@]3(C=CC(=O)[C@]4(CC[C@@](C)([C@H]5CC[C@](O)(CC)[C@H](C)O5)O4)O3)[C@H](C)C[C@@H]2C)O1 (stereo not given in full),9.34% (active)
5,NCCCOc1cc2ccccc2cc1C(=O)Nc1ccc(Cl)cc1OC(=O)c1cc2ccccc2cc1OCCCN,-86% (active)
6,C#C[C@@]1(O)[C@@H](CO)O[C@@H](n2cc(Br)c3c(Cl)ccnc32)[C@@H]1O,14% (inactive)
7,COc1ccccc1NC(=O)N/C(N)=N/c1nc2ccccc2s1,14.2% (inactive)
8,CCOc1ccccc1C(=O)OCC(=O)Nc1cccc(S(=O)(=O)N(C)C)c1,84.7% (inactive)
9,CCC(c1cccc(O)c1)C(CC)c1cccc(O)c1 (stereo not given),24.1% (inactive)
10,COc1ccc(Nn2c(SCC(=O)Nc3nc(-c4ccc(Cl)cc4)cs3)nc(C)c2C)cc1,26.2% (inactive)
11,Nc1c(Cl)cc(N=Nc2ccccc2)cc1Cl,-61.3% (active)
12,Cc1ccc(S(=O)(=O)Oc2ccc3sc4cccc(NCCN(C)C)c4c(=O)c3c2)cc1,-91.7% (active)
13,CCN(CC)c1ccc2cc(C(=O)NCCOCCOCCOCCn3cc(CCC(=O)Nc4ccc(C(=O)c5ccc(NC(=O)OC(C)(C)C)cc5)cc4)nn3)c(=O)oc2c1,51.3% (inactive)
14,CN(C)c1ccc(Cc2ccc(N(C)C)cc2Cl)c(Cl)c1,88.7% (inactive)
15,Cc1ccc(C)c(NC2=C(Cl)C(=O)c3nc(C)ccc3C2=O)c1,-73.5% (active)
16,COc1cc2c(cc1OC)C(Sc1ccc(C)cc1)c1c(nc(N)c(C#N)c1N)O2 (stereo not given),-46.7% (active)
17,COc1cc(N=Nc2ccc(N)cc2)c(OC)cc1N=Nc1ccccc1.[Cl][Zn][Cl],118% (inactive)
18,COc1c2c(cc3c1C(=O)N[C@@H]1[C@@H](O)[C@@H](O)[C@H](O)C[C@@H]31)OCCO2,93.1% (inactive)

row,Structure (SMILES),growth
1,COC(=O)[C@H](Cc1cnc[nH]1)NC(=O)[C@@H](NC(=O)Nc1cc(C(F)(F)F)cc(C(F)(F)F)c1)C(C)C,-60.9% [100 µM] (active)
2,COc1ccc2c(CCCCC(c3ccccc3)c3ccccc3)c3[n+](cc2c1OC)CCc1cc2c(cc1-3)OCO2,-75.3% (active)
3,CC(C)=CC/C=C(/C)[C@H]1CC[C@]2(C)[C@@H]1CC[C@@H]1[C@@]3(C)CC/C(=N/O)C(C)(C)[C@@H]3CC[C@]12C,47.7% [100 µM] (inactive)
4,CCCCn1c(-c2ccc(C(=O)O/N=C(\N)c3ccc4ccccc4c3)cc2)nc(-c2ccccc2)c1-c1ccccc1,79.9% (inactive)
5,CC1=NC2=NN3C(=NN2C(c2ccccc2)=C1)N=NC(c1ccc(Br)cc1)=C3c1ccc(Br)cc1,105% (inactive)
6,O=C(Nc1ncc(Cc2ccccc2Cl)s1)c1ccc2c(c1)OCCO2,18.5% (inactive)
7,COc1cc(C=O)ccc1OC1OC(COC(C)=O)C(OC(C)=O)C(OC(C)=O)C1OC(C)=O (stereo not given),100% (inactive)
8,CCNc1nc(N2CC(=O)Nc3cc(OC)ccc32)c2ccccc2n1,1.34% (active)
9,O=C(Cc1cccc2ccccc12)N/N=C/c1ccc2c(c1)CCC2,72.3% (inactive)
10,CC(=O)[C@H]1CC[C@H]2[C@@H]3CC[C@H]4CC=CC[C@]4(C)[C@H]3CC[C@]12C,84.7% (inactive)
11,N/C(=N\c1nc2ccccc2s1)NC(=O)Nc1ccccc1,31.4% (inactive)
12,COc1cc(/C=C2\SC(N3CCCCC3)=NC2=O)ccc1OCCCCCCOc1ccc(/C=C2\SC(N3CCCCC3)=NC2=O)cc1OC,7.38% (active)
13,COc1cc2c(cc1O)C(=O)CCCC2,87.3% (inactive)
14,N#Cc1c(NC(=O)NCc2ccccc2)sc2c1CCCCC2,-25.9% (active)
15,NCCCn1c2c(c3cc(-c4ccn[nH]4)ccc3c1=O)C(=O)c1ccccc1-2,62.6% (inactive)
16,CSc1nc2c(c(=O)[nH]1)N=C1c3ccccc3C(=O)C1C(c1ccccc1)N2 (stereo not given),15.4% (inactive)
17,NS(=O)(=O)Oc1ccc2nc(Nc3ccc(F)c(F)c3)ccc2c1,96.9% (inactive)
